Where “and” joins values, the source holds several entries; their conditions need not be identical. Equal entries are not always repeated. Inconclusive results are not listed. Some structures have more than one record in an assay (separate samples or runs), and their calls can disagree. Calls of active or inactive are those of the source. Unless noted, calls follow the shape of the dose curve; as a rule, active = well fitted curve in the direction sought with a large enough effect in the repeat runs; inconclusive = weak or mixed curves; inactive = no such curve, though single readings can be large; an effect the other way counts as inactive or inconclusive.

Assay [1] in a line: qHTS assay to identify small molecule antagonists of the thyroid receptor (TR) signaling pathway - cell viability counter screen (AID 743064). Also: nearly all actives have a fitted effect of over 50% in size. Also: potency is read from the fitted curve at half-maximal effect. A digest of the protocol: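 Plate GH3.TRE-Luc cells; incubate 4 h at 37 °C; add compound, then T3 to 1 nM final; incubate 23.5 h; add CellTiter-Fluor; incubate 30 min at 37 °C, 5% CO2; read fluorescence.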
Assay [2] relates to thyroid hormone receptor (rat, GH3 cells). Briefly: qHTS assay to identify small molecule agonists of the thyroid receptor (TR) signaling pathway (AID 743066; calls by dose curve). (Quantitative high-throughput screening tests each substance at several concentrations.)
A short description of assay [3]: qHTS assay to identify small molecule antagonists of the estrogen receptor alpha (ER-alpha) signaling pathway - cell viability counter screen (AID 743074; calls by dose curve; also: nearly all actives have a fitted effect of over 45% in size).
Assay [4] in a line: qHTS assay to identify small molecule antagonists of the estrogen receptor alpha (ER-alpha) signaling pathway using the BG1 cell line - cell viability counter screen (AID 743081).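 Also: compound given together with 17beta-estradiol as the ER stimulus; nearly all actives have a fitted effect of over 45% in size.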 Also: potency is read from the fitted curve at half-maximal effect.
The target in a further assay is Aromatase (Homo sapiens) (UniProt P11511). Kind of assay: qHTS assay to identify aromatase inhibitors (AID 743083). Also: nearly all actives have a fitted effect of over 55% in size. Also: potency is read from the fitted curve at half-maximal effect.
Aromatase (Homo sapiens), sequence (P11511 whole entry, looked up): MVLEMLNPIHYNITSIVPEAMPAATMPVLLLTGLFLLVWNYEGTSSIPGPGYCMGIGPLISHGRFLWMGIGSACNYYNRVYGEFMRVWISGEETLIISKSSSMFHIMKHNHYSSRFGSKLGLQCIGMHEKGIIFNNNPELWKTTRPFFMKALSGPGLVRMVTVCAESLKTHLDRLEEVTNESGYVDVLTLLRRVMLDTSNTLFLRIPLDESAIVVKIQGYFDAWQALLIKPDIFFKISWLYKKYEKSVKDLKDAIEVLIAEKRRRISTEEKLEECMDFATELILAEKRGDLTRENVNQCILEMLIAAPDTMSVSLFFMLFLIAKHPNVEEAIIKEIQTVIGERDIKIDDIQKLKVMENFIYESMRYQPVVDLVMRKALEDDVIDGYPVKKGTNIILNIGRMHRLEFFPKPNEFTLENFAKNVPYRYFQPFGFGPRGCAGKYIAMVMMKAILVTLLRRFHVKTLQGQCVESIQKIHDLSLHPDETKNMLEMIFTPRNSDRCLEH
The nature of assay [5]: qHTS assay to identify aromatase inhibitors - cell viability counter screen (AID 743084).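 Also: cells stimulated with testosterone during compound exposure; nearly all actives have a fitted effect of over 55% in size.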 Also: potency is read from the fitted curve at half-maximal effect.
Assay [6] in a line: qHTS assay to identify small molecule that activate the aryl hydrocarbon receptor (AhR) signaling pathway - cell viability counter screen (AID 743086).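 Also: HepG2 liver cells carrying the AhR DRE luciferase reporter; series mostly up to about 70 µM; nearly all actives have a fitted effect of over 45% in size.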 A digest of the protocol:
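Cytotoxicity counter screen: CellTiter-Fluor signal (30 min, 37 C) in 4000 HepG2 cells/well carrying the DRE-luciferase reporter, following 24 h compound exposure at 37 C.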

The target in assay [7] is Peroxisome proliferator-activated receptor gamma (Homo sapiens) (UniProt P37231). Kind of assay: qHTS assay to identify small molecule agonists of the peroxisome proliferator-activated receptor gamma (PPARg) signaling pathway (AID 743094; active = well fitted activation curve with a large enough effect in the signal ratio in the repeat runs, not every such curve was filed as active; the % refers to the signal ratio). In short, it runs like this:
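Agonism was assessed in a beta-lactamase reporter system, HEK293H cells with a stably integrated UAS-bla construct under PPARg control; the 17 h treatment at 37C preceded a 1 h room-temperature FRET substrate read.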

Assay [8] in a line: qHTS assay for small molecule agonists of the antioxidant response element (ARE) signaling pathway (AID 743202; active = well fitted activation curve with a large enough effect in the signal ratio in the repeat runs, not every such curve was filed as active; the % refers to the signal ratio; also: potency is read from the fitted curve at half-maximal effect). In short, it runs like this:
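Beta-lactamase reporter activity, read as fluorescence intensity, reflects ARE/Nrf2 pathway induction in HepG2 cells after 16 h compound exposure at 37 C; substrate loading was 2 h at room temperature.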

A short description of assay [9]: qHTS assay for small molecule agonists of the antioxidant response element (ARE) signaling pathway - cell viability counter screen (AID 743203; calls by dose curve; also: nearly all actives have a fitted effect of over 55% in size). A digest of the protocol:
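ATP content via CellTiter-Glo luminescence served as the viability measure. Cells: ARE-bla HepG2, 2,000 per well. Exposure: 16 hrs, 37C/5% CO2.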

The nature of assay [10]: qHTS assay for small molecule activators of the heat shock response signaling pathway - cell viability counter screen (AID 743209). Also: nearly all actives have a fitted effect of over 50% in size. A digest of the protocol: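 Compounds dissolved in DMSO were added to overnight-plated HSE-bla HeLa cells and left 5 h at 37 C. Cell viability was quantified by luminescence using CellTiter-Glo.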
Assay [11] in a line: qHTS assay to identify small molecule agonists of the peroxisome proliferator-activated receptor delta (PPARd) signaling pathway - cell viability counter screen (AID 743211). Also: nearly all actives have a fitted effect of over 55% in size. Also: potency is read from the fitted curve at half-maximal effect. In short, it runs like this: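 Viability of GeneBLAzer PPARd UAS-bla HEK293H cells was assessed after 17 h compound incubation at 37C, using CellTiter-Glo reagent added after the reporter read and luminescence recorded 30 min later.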

A short description of assay [12]: qHTS assay to identify small molecule antagonists of the thyroid receptor (TR) signaling pathway (AID 743065). Also: nearly all actives have a fitted effect of over 55% in size. Also: potency is read from the fitted curve at half-maximal effect. A digest of the protocol: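 Antagonism measured as loss of luciferase signal in GH3 cells stably carrying a TRE-luciferase reporter, co-treated with compound and T3 (1 nM final) for 23.5 h at 37 C. Viability was read in the same well by CellTiter-Fluor.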

The nature of assay [13]: qHTS assay for small molecule activators of the heat shock response signaling pathway (AID 743210; active = well fitted activation curve with a large enough effect in the signal ratio in the repeat runs, with a control signal flat, not every such curve was filed as active; the % refers to the signal ratio;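 also: HeLa cells with beta-lactamase reporter driven by heat shock elements; series mostly up to about 63 µM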). In short, it runs like this:
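Fluorescence from a cleaved B/G FRET substrate (2.5 h, room temp) reports HSE-driven beta-lactamase in HeLa cells treated 5 h at 37 C with DMSO-dissolved compounds.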

Assay [14] in a line: qHTS assay to identify small molecule antagonists of the peroxisome proliferator-activated receptor gamma (PPARg) signaling pathway - cell viability counter screen (AID 743194). Also: nearly all actives have a fitted effect of over 55% in size. The note with it: Potency: co-treated with 50 nM rosiglitazone unless noted. A digest of the protocol:
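Viability was measured as CellTiter-Glo luminescence in GeneBLAzer PPARg UAS-bla HEK293H cells. These cells had been exposed 17 h at 37 C to compounds together with rosiglitazone at 50 nM final, with the beta-lactamase readout taken in the same wells.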

Assay [15] has as its target Aryl hydrocarbon receptor (Homo sapiens) (UniProt P35869). Briefly: qHTS assay to identify small molecule that activate the aryl hydrocarbon receptor (AhR) signaling pathway (AID 743085).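 Also: HG2L7.5c1 human HepG2 liver cells with stably integrated DRE-driven firefly reporter; series mostly up to about 70 µM; nearly all actives have a fitted effect of over 15% in size.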 In short, it runs like this:
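Steps: seed HepG2-AhR-luc cells; allow 5 h at 37C; pin-transfer test compound or vehicle; incubate 24 h at 37C; add viability dye (30 min, 37C) and read fluorescence; add luciferase substrate (30 min, RT) and read luminescence.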

The target in assay [16] is Estrogen receptor (Homo sapiens) (UniProt P03372). Kind of assay: qHTS assay to identify small molecule antagonists of the estrogen receptor alpha (ER-alpha) signaling pathway (AID 743069; active = well fitted curve in the direction sought with a large enough effect in the signal ratio in the repeat runs, not every such curve was filed as active; the % refers to the signal ratio). In short, it runs like this:
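Fluorescence intensity from a beta-lactamase FRET substrate served as the read-out. Cells: HEK293 with stably integrated ER-alpha-UAS-bla reporter. Agonist 17beta-estradiol was co-added with compounds; incubation 18 hr at 37C, substrate 2 hr at room temperature.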

For assay [17] the target is unchanged. Kind of assay: qHTS assay to identify small molecule agonists of the estrogen receptor alpha (ER-alpha) signaling pathway (AID 743075; calls by dose curve).
Assay [18] shares this target. Kind of assay: qHTS assay to identify small molecule agonists of the estrogen receptor alpha (ER-alpha) signaling pathway using the BG1 cell line (AID 743079). Also: nearly all actives have a fitted effect of over 20% in size. Also: potency is read from the fitted curve at half-maximal effect.
For assay [19], the target named is Peroxisome proliferator-activated receptor delta (Homo sapiens) (UniProt Q03181). Briefly: qHTS assay to identify small molecule agonists of the peroxisome proliferator-activated receptor delta (PPARd) signaling pathway (AID 743212; calls by dose curve). In short, it runs like this:
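Steps: seed PPARd-bla HEK293H cells; incubate 5 h, 37 C, 5% CO2; add compounds in DMSO; incubate, 37 C; add LiveBLAzer B/G FRET substrate; hold 2 h at room temperature; measure fluorescence.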

Aryl hydrocarbon receptor (Homo sapiens), sequence (P35869 whole entry, looked up): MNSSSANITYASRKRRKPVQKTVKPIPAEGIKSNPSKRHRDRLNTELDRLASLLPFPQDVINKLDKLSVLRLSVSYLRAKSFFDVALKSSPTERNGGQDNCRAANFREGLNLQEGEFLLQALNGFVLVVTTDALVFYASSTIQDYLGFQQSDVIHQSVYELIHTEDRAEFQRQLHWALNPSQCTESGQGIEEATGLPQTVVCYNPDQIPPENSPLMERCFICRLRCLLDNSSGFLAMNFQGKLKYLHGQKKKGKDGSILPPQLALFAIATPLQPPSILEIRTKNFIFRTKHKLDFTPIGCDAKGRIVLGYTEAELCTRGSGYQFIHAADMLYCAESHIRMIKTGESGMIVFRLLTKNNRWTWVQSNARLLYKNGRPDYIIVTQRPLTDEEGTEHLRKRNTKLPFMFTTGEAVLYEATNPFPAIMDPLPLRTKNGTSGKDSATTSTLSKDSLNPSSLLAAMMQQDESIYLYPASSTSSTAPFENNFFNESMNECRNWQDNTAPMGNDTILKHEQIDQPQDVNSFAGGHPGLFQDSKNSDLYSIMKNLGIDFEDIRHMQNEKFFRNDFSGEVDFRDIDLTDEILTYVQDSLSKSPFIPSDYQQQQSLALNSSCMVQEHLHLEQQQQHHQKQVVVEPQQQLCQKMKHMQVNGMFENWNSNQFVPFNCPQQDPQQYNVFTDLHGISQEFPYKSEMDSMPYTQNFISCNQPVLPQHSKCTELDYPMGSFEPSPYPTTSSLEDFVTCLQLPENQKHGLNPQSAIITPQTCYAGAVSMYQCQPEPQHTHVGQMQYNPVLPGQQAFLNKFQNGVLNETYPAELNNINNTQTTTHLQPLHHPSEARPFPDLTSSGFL
Peroxisome proliferator-activated receptor delta (Homo sapiens), sequence (Q03181 whole entry, looked up): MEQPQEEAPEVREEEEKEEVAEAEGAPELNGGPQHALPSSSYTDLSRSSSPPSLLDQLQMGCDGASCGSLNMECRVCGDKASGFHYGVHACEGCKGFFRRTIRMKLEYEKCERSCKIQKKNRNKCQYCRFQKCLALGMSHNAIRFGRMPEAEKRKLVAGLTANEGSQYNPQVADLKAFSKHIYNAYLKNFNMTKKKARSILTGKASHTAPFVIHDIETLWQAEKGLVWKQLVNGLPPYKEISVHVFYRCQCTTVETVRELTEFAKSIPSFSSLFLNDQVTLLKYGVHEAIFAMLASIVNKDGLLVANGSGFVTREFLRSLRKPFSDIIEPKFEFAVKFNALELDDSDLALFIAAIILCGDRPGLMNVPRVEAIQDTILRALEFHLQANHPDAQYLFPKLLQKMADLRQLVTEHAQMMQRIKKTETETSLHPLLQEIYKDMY
Peroxisome proliferator-activated receptor gamma (Homo sapiens), sequence (P37231 whole entry, looked up): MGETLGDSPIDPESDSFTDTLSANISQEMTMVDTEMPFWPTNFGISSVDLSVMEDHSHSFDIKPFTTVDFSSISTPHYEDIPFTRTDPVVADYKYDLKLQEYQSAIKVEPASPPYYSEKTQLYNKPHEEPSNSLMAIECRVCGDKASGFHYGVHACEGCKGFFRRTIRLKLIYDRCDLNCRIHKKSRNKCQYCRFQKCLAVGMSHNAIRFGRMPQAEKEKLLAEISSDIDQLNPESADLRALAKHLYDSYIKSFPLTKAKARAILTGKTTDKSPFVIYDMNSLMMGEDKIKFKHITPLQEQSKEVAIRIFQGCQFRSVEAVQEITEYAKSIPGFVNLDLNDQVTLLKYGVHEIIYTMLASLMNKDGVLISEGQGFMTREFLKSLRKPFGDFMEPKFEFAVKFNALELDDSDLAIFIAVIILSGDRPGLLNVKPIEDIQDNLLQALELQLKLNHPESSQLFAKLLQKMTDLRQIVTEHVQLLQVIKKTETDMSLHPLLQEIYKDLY
Estrogen receptor (Homo sapiens), sequence (P03372 whole entry, looked up): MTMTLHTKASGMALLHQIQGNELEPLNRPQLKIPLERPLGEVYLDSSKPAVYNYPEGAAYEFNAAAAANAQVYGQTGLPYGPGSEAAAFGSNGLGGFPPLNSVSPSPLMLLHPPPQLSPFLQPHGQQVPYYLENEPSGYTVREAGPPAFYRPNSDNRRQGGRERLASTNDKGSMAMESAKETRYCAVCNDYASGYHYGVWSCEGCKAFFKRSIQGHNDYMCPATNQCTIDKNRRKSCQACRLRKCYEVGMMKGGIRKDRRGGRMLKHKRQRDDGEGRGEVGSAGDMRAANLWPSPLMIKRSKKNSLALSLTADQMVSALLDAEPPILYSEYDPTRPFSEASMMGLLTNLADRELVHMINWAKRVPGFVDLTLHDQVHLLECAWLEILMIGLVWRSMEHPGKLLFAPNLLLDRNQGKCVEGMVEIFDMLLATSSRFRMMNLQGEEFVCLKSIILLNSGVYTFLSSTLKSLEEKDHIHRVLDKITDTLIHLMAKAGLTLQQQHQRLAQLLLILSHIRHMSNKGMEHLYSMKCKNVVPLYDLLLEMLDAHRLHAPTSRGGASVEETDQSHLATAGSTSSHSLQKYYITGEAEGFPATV

Consider `CC[n+]1ccccc1`, for which the Potency result is “inactive and 34.1 µM (active)” in assay [1]; “inactive and 30.4 µM (active)” in assay [4]; “inactive and 54 µM (active)” in the assay with Aromatase (Homo sapiens); “inactive and 54 µM (active)” in assay [5]; “inactive and 2.71 µM (active)” in assay [8]. Besides, the Potency result in [2], in assay [3], in assay [6], in assay [9], in assay [10] and in assay [11] was “inactive” throughout. Also, the call in assay [7] was inactive.

Turning to `CCCCCCCCCCCC(=O)O`, the Potency entry in assay [1], in assay [2], in assay [3], in assay [4], in assay [5] and in assay [6] was “inactive” each time. The Potency entry in [8], in assay [9], in assay [10] and in [11] was “inactive” in each case.

Regarding `CCCC[N+]1(C)CCCC1`, the Potency entry (in assay [1]; in assay [12]; in assay [2]; in assay [3]; in assay [4]; with Aromatase (Homo sapiens)) was “inactive” each time. Besides, the Potency result in assay [5], in [6], in [8], in [9], in assay [10] and in [11] was “inactive” in each case. Moreover, in assay [13], the call was inactive.

As for `CCCC[n+]1ccccc1C`, the Potency entry (in assay [1]; in assay [3]; in assay [4]; with Aromatase (Homo sapiens); in [5]; in assay [6]) was “inactive” in each case. The Potency entry in assay [14], in assay [9], in assay [10] and in assay [11] was “inactive” each time. The molecule was classed as inactive in [13].

As to `O=[N+]([O-])O`, the Potency entry (in assay [1]; in assay [3]; in assay [4]; in the assay with Aromatase (Homo sapiens); in assay [5]; in [15]) was “inactive” each time. Further, the Potency result in [6], in assay [8], in [9], in assay [10] and in assay [11] was “inactive” throughout.

Regarding `C=CCOC(Cn1ccnc1)c1ccc(Cl)cc1Cl` (centres undefined), the Potency is 54.6 µM (active) in assay [1]; 23.7 µM (active) and 61.3 µM (active) and 30.6 µM (active) in assay [12]; 944 nM (active) and 387 nM (active) and 433 nM (active) with Aromatase (Homo sapiens); 49 µM (active) and inactive in assay [11]. Moreover, the Potency entry in [2], in [3], in assay [4], in assay [5], in assay [6] and in assay [14] was “inactive” in each case. The Potency result in [9] and in assay [10] was “inactive” in each case. In addition, the call in assay [7] was inactive.

For `O=P1(N(CCCl)CCCl)NCCCO1` (centres undefined), the Potency entry in assay [1], in [2], in assay [16], in [3], in assay [17] and in [4] was “inactive” each time. Further, the Potency entry (with Aromatase (Homo sapiens); in [5]; in assay [15]; in assay [6]; in assay [14]; in [8]) was “inactive” throughout. For the same molecule, the Potency result in assay [9], in assay [10] and in [11] was “inactive” in each case. For the same molecule, the Potency entry in [18] is “inactive and 27.3 µM (active)”. Further, the molecule was classed as inactive in assay [7] and in assay [19].

As for `O=S(=O)(O)O`, the Potency result (in assay [1]; in [3]; in assay [4]; with Aromatase (Homo sapiens); in [5]; in [15]) was “inactive” throughout. The Potency entry in assay [6], in assay [8], in [9], in assay [10] and in [11] was “inactive” throughout.
